From PMC4336329 (PLoS ONE, 2015)
Among all 310,000 compounds or so, about 14,000 (4.5%) showed an effect of 50% or more. Effects have a minus sign here. Shown is part of a subset that was picked to be rich in strong results.

Each molecule was assayed against human ether-à-go-go-related gene (hERG) potassium channel (human, UniProt Q12809) (assay: primary screen, population patch clamp on CHO cells stably expressing hERG; higher = less effect of the substance).
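Further: peak tail current of the secondary pulse compared with the same well before compound.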

Sequence of human ether-à-go-go-related gene (hERG) potassium channel (Q12809 whole entry, looked up): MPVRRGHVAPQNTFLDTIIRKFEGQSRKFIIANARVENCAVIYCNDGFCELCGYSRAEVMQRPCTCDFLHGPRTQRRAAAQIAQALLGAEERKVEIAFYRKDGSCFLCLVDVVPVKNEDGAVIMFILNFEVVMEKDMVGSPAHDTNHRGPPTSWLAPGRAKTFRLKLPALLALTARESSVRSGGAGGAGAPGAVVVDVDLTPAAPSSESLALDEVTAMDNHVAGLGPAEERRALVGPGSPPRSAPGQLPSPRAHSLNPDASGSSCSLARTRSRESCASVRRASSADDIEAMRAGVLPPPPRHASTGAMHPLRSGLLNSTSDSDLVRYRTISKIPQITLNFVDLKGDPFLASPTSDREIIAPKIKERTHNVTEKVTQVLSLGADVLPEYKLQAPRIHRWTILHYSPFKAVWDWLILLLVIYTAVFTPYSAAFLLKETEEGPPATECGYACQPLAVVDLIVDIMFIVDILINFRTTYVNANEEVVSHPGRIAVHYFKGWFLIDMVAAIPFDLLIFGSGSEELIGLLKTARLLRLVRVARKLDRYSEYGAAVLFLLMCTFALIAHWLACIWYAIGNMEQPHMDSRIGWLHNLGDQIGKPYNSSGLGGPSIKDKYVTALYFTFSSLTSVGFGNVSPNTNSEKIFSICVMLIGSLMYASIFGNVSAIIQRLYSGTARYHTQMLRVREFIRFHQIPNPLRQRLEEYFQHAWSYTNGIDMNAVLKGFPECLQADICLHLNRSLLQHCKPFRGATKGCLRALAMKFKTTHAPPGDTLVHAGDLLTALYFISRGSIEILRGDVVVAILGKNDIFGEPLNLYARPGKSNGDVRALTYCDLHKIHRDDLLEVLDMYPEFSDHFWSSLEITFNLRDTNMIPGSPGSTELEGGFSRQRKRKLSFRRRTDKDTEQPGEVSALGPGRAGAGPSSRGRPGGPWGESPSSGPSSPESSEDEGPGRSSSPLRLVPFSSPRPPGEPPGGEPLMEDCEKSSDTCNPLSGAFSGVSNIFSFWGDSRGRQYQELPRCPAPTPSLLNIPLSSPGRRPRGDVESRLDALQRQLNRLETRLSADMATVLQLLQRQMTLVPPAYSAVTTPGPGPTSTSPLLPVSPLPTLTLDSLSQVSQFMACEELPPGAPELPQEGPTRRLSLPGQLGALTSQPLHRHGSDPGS

SMILES	hERG current change (%, negative = inhibition) at 10uM [%]
Cc1ccc(C(=O)NCC2CCCO2)cc1[N+](=O)[O-] (stereo not drawn)	4.29
Cc1ccc(C(=O)N2CCN=C2SCc2ccc([N+](=O)[O-])cc2)cc1	-70.5
CC(=O)c1ccc(N2CCN(C(=O)c3n[nH]c4ccccc34)CC2)cc1	-34.3
CO/N=C/c1ccc(N2CCN(C(=O)c3ccc(C)cc3)CC2)c([N+](=O)[O-])c1	-74.9
Cc1csc(NC(=O)c2sc3nc(-c4cccs4)ccc3c2N)n1	5.65
O=C(Nc1cccc([N+](=O)[O-])c1)C1CCN(C(=O)Cc2ccccc2)CC1	-43.3
S=c1[nH]nc(COc2cccc(Cl)c2)n1Cc1ccccc1	34.4
CCOC(=O)C1(Cc2cccc(OC)c2)CCN(Cc2ccccc2OC)CC1	-51.3
COc1ccc(C(=O)C2CCCN(C(=O)C3CCOCC3)C2)c(C)c1 (stereo not drawn)	27
CCc1noc(C)c1C(=O)N1CCN(S(=O)(=O)c2cc(C)ccc2C)CC1	-1.66
Cc1sc2ncnc(Oc3ccc(-n4ccnc4)cc3)c2c1C	-68.4
COc1ccc(CC(=O)Nc2c3c(nn2-c2cccc(Cl)c2)CS(=O)(=O)C3)cc1	-51.7
CCCn1c2ccc(C)cc2c2nnc(SCCN3CCOCC3)nc21	-32.5
COc1ccc(C(Nc2cccc([N+](=O)[O-])c2)P(=O)(OC(C)C)OC(C)C)cc1 (stereo not drawn)	-31.5
CCN(Cc1ccccc1)C(=O)C1CCN(Cc2ccc(SC)cc2)CC1.O=C(O)C(=O)O	-71.8
COC(=O)c1ccc(CSc2nnc(CS(=O)Cc3ccc(Br)cc3)n2-c2ccccc2)cc1 (stereo not drawn)	-12
N#Cc1ccccc1OCCCN1CCC(Cc2ccccc2)CC1.O=C(O)C(=O)O	-80
C[C@H](NC(=O)N1CCn2c1nc1ccccc12)C(=O)NCc1ccco1	-10.6
Cn1cc(C(=O)c2ccc(F)cc2)cc1-c1nc2ccccc2n1C	-50.5
CCC(C)(C)n1nnnc1C(c1ccc(C)cc1)N1CCN(Cc2ccc3c(c2)OCO3)CC1 (stereo not drawn)	-50.3
COc1ccc(N(C(=O)c2ccc(F)cc2)C2=CC3CCC(C2)N3C)cc1.Cl (stereo not drawn)	-71.5
COc1cc(CN2CCN(C(=O)COc3ccccc3)CC2)cc(OC)c1OC	-14.1

SMILES	hERG current change (%, negative = inhibition) at 10uM [%]
CCn1c(SCC(=O)Nc2ccccc2Cl)nnc1C1CC1	6.78
CCOC(=O)/C(C#N)=C/c1ccc(N2CCCCC2)cc1	-60.9
N#Cc1ccc2c(c1)nnn2-c1ccccc1	1.85
CC(=O)c1cccc(S(=O)(=O)N(C)C2CCN(C)CC2)c1.Cl	-2.43
O=C(c1sc2ccccc2c1Cl)N1CCN(c2ccc(F)cc2)CC1	-3.54
CCOCCCNCc1ccc(OCc2ccccc2C)c(OC)c1.Cl	-24.4
Cc1ccsc1C(=O)OCC(=O)NC1CCCC1	13
CCN1C(=O)/C(=C/c2ccc3c(c2)CCN3CCCCl)C(=O)NC1=S	-3.76
CCc1cccc(NC(=O)C2CCCN2S(=O)(=O)c2ccc3c(c2)n(C)c(=O)c(=O)n3C)c1 (stereo not drawn)	-9.62
Cc1ccc(OCC(=O)NCCNC(=O)c2ccncc2)cc1C	15.9
CC1CCN(c2nc3c(c(=O)[nH]c(=O)n3C)n2CC(C)CSc2nnnn2-c2ccccc2)CC1 (stereo not drawn)	-57.6
CCC(Sc1ccc2nnc(-c3cccnc3)n2n1)C(=O)OC (stereo not drawn)	-47
Cl.N=c1n(CCN2CCCCC2)c2ccccc2n1CC(O)COc1ccccc1 (stereo not drawn)	-68.2
Cc1cc(C)n2nc(C(=O)Nc3ccc4c(c3)OCO4)nc2n1	-1.25
CN(Cc1ccco1)C(=O)C1CCCN(c2ncnc3c2nc2n3CCCCC2)C1 (stereo not drawn)	5.57
CCN(CC)c1nc(Nc2ccccc2)nc(Oc2ccc(=O)[nH]n2)n1	-14.2
N#C/C(=C\c1cn(Cc2ccccc2)c2ccccc12)C(=O)NCc1ccco1	12.5
CCOC(=O)c1ccc(N=C(C)c2c(O)[nH]c(=O)[nH]c2=O)cc1	10.8
Cc1ccc(-c2cc(C(F)F)n3ncc(C(=O)N4CCCc5ccccc54)c3n2)cc1	3.94
O=C(NCCN1CCN(Cc2ccc([N+](=O)[O-])cc2)CC1)C(=O)Nc1ccccc1	-64.3
COc1ccc(CN(C)C(=O)c2cccc(C(=O)N(C)Cc3ccc(OC)cc3)c2)cc1	-65.6
CCN(CC)C(CNC(=O)CSc1nnnn1-c1cccc(F)c1)c1ccco1 (stereo not drawn)	-16.4

SMILES	hERG current change (%, negative = inhibition) at 10uM [%]
COc1cccc(-c2nnc(SCC(=O)Nc3ccc(OC)c(OC)c3)n2N)c1	14.3
O=C(Nc1cc(C(F)(F)F)ccc1Cl)C(NCc1ccccc1)c1ccccc1 (stereo not drawn)	2.13
O=C(Nc1cccc(S(=O)(=O)Nc2ccccc2Cl)c1)c1ccc(Cl)nc1	-8.9
CC(O)CNc1nc2ccccc2n1CC(=O)N1CCN(Cc2ccccc2)CC1 (stereo not drawn)	-22.6
COc1ccc(C2(CNC(=O)c3cccc([N+](=O)[O-])c3)CCOCC2)cc1	0.0345
COc1ccc(CCNc2ccc(C(CC(N)=O)NC(=O)Cc3cccc4ccccc34)cc2[N+](=O)[O-])cc1 (stereo not drawn)	4.29
COc1cccc(Cn2c(Oc3cccc(C)c3)nc3c2c(=O)n(C)c(=O)n3C)c1	-9.7
CCOc1ccccc1C(=O)NC1CCN(Cc2ccccc2)CC1	-46.6
CC(=O)Nc1ccc(NC(=O)C(C)N(C)CC(=O)Nc2ccccc2Br)cc1 (stereo not drawn)	8.29
O=C(Nc1cccc(S(=O)(=O)N2CCCCC2)c1)c1cc([N+](=O)[O-])ccc1N1CCOCC1	-64.2
CCCCN(C(=O)c1cc(OC)c(OC)c(OC)c1)C1=CC2CCC(C1)N2C.Cl (stereo not drawn)	-20.2
Cc1ccc(NC(=S)NCc2ccccc2Cl)c(C)c1	2.81
Cc1ccc(CSCC(=O)Nc2cc(S(=O)(=O)N3CCOCC3)ccc2OC(C)C)cc1	-30.5
O=C(COc1ccc(F)cc1)N(Cc1cccs1)C1CCS(=O)(=O)C1 (stereo not drawn)	-33.4
COc1ccccc1C(=O)Oc1cc(N)n(S(=O)(=O)c2ccc(C)cc2)n1	-7.77
O=[N+]([O-])c1cccc(/C=N/NC2CCS(=O)(=O)C2)c1 (stereo not drawn)	11.9
CCCCn1nc(C(=O)NC2=NCCS2)c2ccccc2c1=O	-16.3
Cc1ccc(NC(=O)C(C)SCc2nc3sc(C)c(C)c3c(=O)[nH]2)nc1 (stereo not drawn)	-10.7
O=C(O)C1CSC(CCc2ccccc2)N1 (stereo not drawn)	14
CCC(C)[C@H](NC(=O)[C@H](Cc1ccccc1)n1c(=O)[nH]c2ccccc2c1=O)C(=O)NCC1CCC(C(=O)O)CC1 (stereo partly drawn)	20.4
CCOc1ccc(C(=O)NCC(=O)Nc2ccncc2)cc1OCC	4.58
Cc1ccc(C)c(Cn2c3ccccc3c3cnn(CC(=O)NCCN4CCOCC4)c(=O)c32)c1	-45

SMILES	hERG current change (%, negative = inhibition) at 10uM [%]
O=C(CCCNC(=O)c1ccc(Cl)cc1)Nc1ccc(F)c(S(=O)(=O)N2CCOCC2)c1	-33.6
COc1ccc(CC(=O)NCc2nnc(SCc3ccc(C)cc3)n2C)cc1	5.49
Cc1nc(NC2CCCCC2)c2nnn(Cc3ccccc3Cl)c2n1	8.09
COc1cc(NC(=O)NCC2CCN(Cc3ccccc3C)CC2)cc(OC)c1OC	-2.71
O=C(NCC1CCCO1)C1CCN(C2CCN(C3CCCCCC3)CC2)CC1 (stereo not drawn)	28.4
CCCn1nnc(NC(=O)c2ccc(-c3cc(Cl)ccc3Cl)o2)n1	6.96
CC(C)c1cc(-c2cc(-c3ccccc3)on2)nc(NC2CCCC2)n1	6.4
N#C/C(=N\[O-])c1nc(-c2ccccc2)cs1.[K+]	-8.69
COc1cccc(C2CC(c3c(F)cccc3Cl)n3nc(N)nc3N2)c1 (stereo not drawn)	-2.6
CCc1ccc(-c2nc(CN3CCC(C(=O)NCc4ccco4)CC3)c(C)o2)cc1	-66.3
Cc1ccc(S(=O)(=O)NCc2ccccc2)cc1C(=O)N(C)CC(=O)Nc1c(Cl)cccc1Cl	-30.4
COc1ccc2c(CC(=O)Nc3cccc(S(=O)(=O)N4CCOCC4)c3)coc2c1	-32.4
COc1ccc2[nH]c(CN3CCC(n4nccc4NC(=O)C4CC4)CC3)c(C)c2c1	-63.3
Cc1ccc2c(c1)C(=C(C#N)C#N)C(=O)N2CCN1CCOCC1	-38.6
CCCCCCn1c(=O)c(C(=O)Nc2cnccn2)c(O)c2ccccc21	1.2
CN(CC(=O)Nc1ccc(F)c(F)c1F)C(=O)C1CSC2(C)CCC(=O)N12 (stereo not drawn)	-5.92
O=C(Cn1cnc2scc(-c3ccccc3)c2c1=O)NCc1ccco1	-24.9
NC(=S)Nc1cc(Cl)cc(Cl)c1	17.1
CCOc1ccc(CCNC(=O)c2cnccn2)cc1OCC	11.1
CCN(CC)CCCn1c2c(c(SCC(=O)Nc3cc(OC)cc(OC)c3)nc1=O)CCC2	-64.4
C1CCC(C(CC2CCCCN2)C2CCCCC2)CC1.O=C(O)/C=C\C(=O)O (stereo not drawn)	-22.6
